Shown is part of a subset that was picked to be rich in hits.
TTR transcr act: TTR transcription activation, primary screen; SH-SY5Y TTR promoter Gaussia luciferase, luminescence; 100% = recombinant luciferase protein wells; activation, % at 16.7 µM; 92,000 compounds, 1.3% hits;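 active = activation above the mean of all tested compounds plus 3 SD, cut at about 9.5% in these data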;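 note: cells exposed to compounds for one day before reading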
TTR inh HuH7: counter-screen for TTR activators: TTR transcription inhibitors in HuH7 cells; shares compounds with TTR transcr act; HuH7 TTR promoter-Gaussia luciferase reporter, luminescence; inhibition, % at 16.7 µM; 1,100 compounds, 4% hits; AID 1117279;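 active = average inhibition above the solvent-only control wells' mean plus 3 SD, cut at about 15% in these data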;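 note: inhibitors lower well luminescence so higher value means more inhibition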
TTR up confirm: confirmation of human transthyretin transcription activators; 1,100 tested, under 10 active; AID 1117280; shares compounds with TTR transcr act; activation, % at 16.7 µM; SHSY5Y TTR promoter Gaussia luciferase, luminescence; 100% = purified Lucia enzyme wells, no cells;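 active = mean activation above a set limit taken from the earlier primary screen, cut at about 11% in these data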
Each line names hits and unclear results; the compound was inactive in the other large screens (follow-up assays come after a bar, where shown).

Cc1c(C(=O)N2CCN(S(=O)(=O)c3ccccc3)CC2)oc2ccc(Br)cc12	TTR transcr act 31.2 | TTR inh HuH7 inactive | TTR up confirm inactive
CCOc1ccccc1CNCCNCC(C)O (centres undefined)	none
COc1ccc(NC(=O)c2oc3ccccc3c2CSC)cc1S(=O)(=O)N1CCOCC1	none
CC(C(=O)O)N1C(=O)C2C3CC(C2C1=O)C1C(c2ccccc2)c2sc(=O)[nH]c2SC31 (centres undefined)	none
CCOC(=O)C(=CNc1cc(C)ccc1-n1cccc1)C(=O)OCC	none
S=c1[nH]nc(-c2cc(-c3ccccc3)n[nH]2)n1/N=C/c1ccc(Cl)cc1	none
O=C(O)c1ccc(-n2nnnc2SCc2ccccc2F)cc1	none
C[C@H]1COC(=O)[C@H](Cc2ccc(F)cc2)C/C=C\C[C@H](CC(=O)NCCO)C(=O)N1	none
CC1(C(=O)Nc2ccc(Cl)c(Cl)c2)CCN1C(=O)C1CCCCC1 (centres undefined)	none
COc1cc(-c2cc(C(=O)OCC(=O)NC3CC3)c3ccccc3n2)cc(OC)c1OC	none
CCOc1cc(NC(=O)c2ccco2)c(OCC)cc1NC(=O)CCc1ccccc1OC	none
Cc1cccc([C@@H]2[C@@H]3C(=O)N(Cc4ccccc4)C(=O)[C@@H]3[C@]3(Cc4ccccc4)C(=O)N(c4cccc(Cl)c4)C(=O)N23)c1	none
CC(=O)O[C@@]1(C)C[C@@H](O)[C@]2(O)C=CO[C@@H](O[C@@H]3O[C@H](CO)[C@@H](O)[C@H](O)[C@H]3O)[C@@H]21	none
S=c1[nH]nc(COc2ccccc2)n1/N=C/c1cccc(Br)c1	none
C[C@H]1COc2cc(N3CCSCC3)ccc2S(=O)(=O)N1C	none
CC(=O)N1CCN(C(c2ccccc2)c2nnnn2C(C)(C)C)CC1 (centres undefined)	none
CCOc1ccc(N2C(=O)CC(Sc3nc(C)cc(C)c3C#N)C2=O)cc1 (centres undefined)	none
CC1=NN(c2ccccc2)C(=O)/C1=C/c1cn(C)c2ccccc12	none
COc1cc(NS(=O)(=O)c2ccc(NC(=O)COc3ccc(C)cc3)cc2)nc(OC)n1	none
COc1cccc(C(=O)n2ccc3ccc(-c4ccc5ccn(C(=O)c6cccc(OC)c6)c5c4)cc32)c1	none
CC1(C)COC(c2ccccc2Cl)OC1	none
Cc1cc(C)c(-c2c(O)c3cccnc3n(C)c2=O)c(C)c1	TTR transcr act 10.5 | TTR inh HuH7 inactive | TTR up confirm inactive
COc1ccccc1N1CCN(C(=O)CSc2nc3ccccc3nc2N2CCC(C)CC2)CC1	none
Cc1cccc(NC(=S)N2CCN(c3ccc(F)cc3)CC2)c1	TTR transcr act 11 | TTR inh HuH7 inactive | TTR up confirm inactive
CN(Cc1ccccc1)C(=O)c1[nH]cnc1C(=O)N[C@@H](Cc1ccccc1)C(=O)OC(C)(C)C	none
O=C1COc2ccccc2C(c2nnnn2Cc2ccccc2)N1Cc1cccs1 (centres undefined)	none
COc1cc(NS(=O)(=O)c2ccc(NC(=S)NC(C)=O)cc2)nc(OC)n1	TTR transcr act 17 | TTR inh HuH7 inactive | TTR up confirm inactive
C=CCn1cc(-c2cccc(Cl)c2)cc(C#N)c1=O	none
Cc1cccc(C)c1OCC(=O)NNC(=O)c1ccoc1C	none
COC(=O)c1cc(COC(=O)CNC(=O)c2cccc(C)c2)oc1C	none
COC(=O)[C@@]1(C(C)C)N=C(c2cc(OC)c(OC)c(OC)c2)[C@]2(O1)C(=O)N(Cc1cn(-c3ccccc3)nn1)c1cccc(Cl)c12	none
COc1ccc(N2CCN(C(=O)c3ccc4c(c3)OCO4)CC2)cc1	TTR transcr act 20.9 | TTR inh HuH7 inactive | TTR up confirm inactive
Cc1ccc(F)c(CNC(=O)C2CCC(=O)N(CCCN3CCCC3=O)C2)c1F (centres undefined)	none
Cc1ccc[n+](CC(=O)c2ccc(NC(=O)c3ccccc3)cc2)c1	none
Cc1ccnc2c(N3C(=O)C4C5C=CC(C5)C4C3=O)cccc12 (centres undefined)	TTR transcr act 9.8 | TTR inh HuH7 inactive | TTR up confirm inactive
COc1ccc(/C=C/C(=O)OCC(=O)c2ccc3c(c2)NC(=O)CO3)c(OC)c1	none
C[C@@H]1CCCCO[C@@H](CN(C)C(=O)Nc2ccc(F)cc2)[C@@H](C)CN([C@H](C)CO)C(=O)c2cc(NC(=O)Nc3ccc4c(c3)OCO4)ccc2O1	none
Cc1ccc(S(=O)(=O)NCC2CN(S(=O)(=O)c3ccc(C)cc3)c3ccccc3C(=O)N2c2ccc(F)cc2)cc1 (centres undefined)	none
O=C(CSc1nnc(CNC(=O)c2c(F)cccc2F)o1)Nc1ccc2c(c1)OCO2	none
C=CCC1(CC=C)CCCN1C(=O)CC1C(=O)NCCN1Cc1cccc(OC)c1OC (centres undefined)	none
c1ccc(CNc2nc3ccccc3[nH]2)cc1	TTR transcr act 9.9 | TTR inh HuH7 inactive | TTR up confirm inactive
c1ccc(-c2nnc(-c3ccccn3)c(-c3ccccn3)n2)nc1	none
O=C1CCC[C@H]2C[C@H](NCc3cccs3)CC[C@]23CCCN13	none
COc1ccc(S(=O)(=O)N(C)C[C@@H]2Oc3c(NC(=O)Nc4cccc5ccccc45)cccc3C(=O)N([C@@H](C)CO)C[C@H]2C)cc1	none
CCN1CCc2c(sc(NC(=O)c3ccc(S(=O)(=O)N(CC)c4ccccc4)cc3)c2C(N)=O)C1	none
CCN(CC)S(=O)(=O)c1ccc(NS(=O)(=O)c2ccc(OC)c([N+](=O)[O-])c2)cc1	none
CCc1ccc(S(=O)(=O)n2c(C)nc3ccccc32)cc1	none
CCn1c(SCC(=O)Nc2ccc(C)cc2)nnc1-c1ccccn1	none
Cc1cc(C)c(C(=O)CC(=O)c2cccnc2)c(C)c1	TTR transcr act 15 | TTR inh HuH7 inactive | TTR up confirm inactive
COc1ccc(N2CCN(C(=O)c3ccncc3)CC2)cc1	none
Cc1cccc2c3nc4ccccc4nc3n(C)c12	none
CC(C)OC(=O)C1C(=O)CC(C)(O)C(C(=O)OC(C)C)C1c1cccnc1 (centres undefined)	TTR transcr act 12
C[C@@H](NS(=O)(=O)c1c(F)cccc1F)c1ccccc1	none
Cc1cc(N=Nc2ccccc2)cc(C)c1NC(=O)C(F)(F)F	none
Cc1ccc(S(=O)(=O)n2c3ccc(Cl)cc3c3nc(C)sc32)cc1	TTR transcr act 17.9 | TTR inh HuH7 inactive | TTR up confirm inactive
COc1ccc(O)c(/C=N/NC(=O)CSc2nnc(C)n2-c2ccccc2)c1	TTR transcr act 11 | TTR inh HuH7 inactive | TTR up confirm inactive
COC(=O)C1=C(O)/C(=C\c2ccc(OCC(=O)Nc3ccc(OC)cc3)cc2)N=C1C	none
Cc1ccc(S(=O)(=O)NCc2ccccc2)cc1C(=O)N1CCN(S(=O)(=O)c2ccccc2F)CC1	none
CC(C)(C)c1ccc(C(=O)Nc2cc(Cl)c(Cl)cc2C(=O)O)cc1	none
CCCc1c(O)nc(SC2CC(=O)N(c3ccc(C)c(Cl)c3)C2=O)[nH]c1=O (centres undefined)	TTR transcr act 12 | TTR inh HuH7 inactive | TTR up confirm inactive
